A selection: hits, their analogues and other compounds. The true share with any hit is near 3.8%.
TGFb inhibitor: TGF-b pathway inhibition; HepG2 CAGA-GFP TGF-b/SMAD3 reporter, GFP fluorescence, 18 h; TGF-beta stimulated, 500 pg/mL final; Potency, µM (highest dose often 46.1 µM), most hits filed as inhibitors; 410,000 compounds, 1.2% hits; also: nearly all actives have a fitted effect of over 65% in size
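Inhibition was scored as loss of TGF-beta-induced (500 pg/mL final, 18 hours, 37 degrees C) GFP in HEPG2 cells carrying a CAGA-GFP reporter, in DMEM with 1% FBS. Well GFP was summed per cell; Activity was normalised to unstimulated and stimulated DMSO wells, then concentration-response fitting.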
HepG2 viability: HepG2 cytotoxicity, counter-screen for TGF-b inhibitors. HepG2 CAGA-GFP viability, ATP luminescence, 18 h. Potency, µM (top dose mostly 46.1 µM), actives largely listed as cytotoxic. 410,000 compounds, 0.76% hits. AID 588856
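CellTiter-Glo luminescence gave cytotoxicity after 18 hours at 37 degrees C. The cells were HepG2 CAGA-GFP in 1% FBS DMEM, stimulated with 500 pg/mL TGF-beta after compound addition. %Activity was normalised to no-cell wells (complete cell-killing) and DMSO (no toxicity), and curves were fitted and classified.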
ATXN viability: reduces viability in counter-screen for ATXN expression inhibitors; Potency, µM (series often up to 56.7 µM), usual class: cytotoxic; 400,000 compounds, 0.49% hits; AID 651635; S2 cells (HEK-293 line with an ATXN2-luciferase reporter) viability, CellTiter-Fluor protease fluorescence, 24 h; also: nearly all actives have a fitted effect of over 40% in size
HT1080 IDH1KD tx: toxicity to HT-1080 IDH1 knockdown cells (counter line); HT-1080 IDH1 knockdown viability, ATP luminescence, 48 h; 360,000 compounds, 2% hits; AID 686971; Potency, µM (highest dose often 46.1 µM), actives largely listed as cytotoxic
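IDH1KD HT-1080 cells, 750/well, RPMI + 5% FBS; compound pinned after 2 h settling; 48 h, 37 °C; CellTiter-Glo luminescence; % activity normalised to DMSO and no-cell wells; curves fitted, classed by r2 and efficacy.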
HT1080NT lethal: kills 2HG-producing HT-1080-NT fibrosarcoma cells; 360,000 compounds, 1.6% hits; Potency, µM (titrated, usually from 46.1 µM), most hits filed as cytotoxic; AID 686970; HT-1080-NT fibrosarcoma viability, CellTiter-Glo ATP luminescence, 48 h;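 also: NT is the 2HG producing partner of a matched IDH1 knockdown line; nearly all actives have a fitted effect of over 55% in size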
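Luminescent CellTiter-Glo readout after 48 hours of compound exposure at 37 degrees C defined viability of HT-1080-NT cells. Activity was normalized to DMSO wells and cell-free media wells; concentration-response curves were fitted and assigned curve classes.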
ATXN2 expr inh: reduces ATXN2 reporter expression in HEK-293 cells; 360,000 compounds, 0.72% hits; Potency, µM (doses to about 57 µM), most hits filed as inhibitors; HEK-293 ATXN2-luciferase reporter, luminescence, 24 h; also: nearly all actives have a fitted effect of over 55% in size
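ATXN2-luciferase reporter cells (luciferase flanked by upstream and downstream ATXN2 gene portions) were treated 24 h at 37 °C with compounds at up to 57 uM. SteadyGlo luminescence gave expression; GF-AFC fluorescence gave viability.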
Hits are given with their value; [ ] = dose if it differs, or a comment. Calls follow the shape of the dose curve; as a rule, active = well fitted curve in the direction sought with a large enough effect; inconclusive = small, poorly fitted or top-dose-only effect, or another doubt; inactive = no such curve, though single readings can be large; an effect the other way counts as inactive or inconclusive.

What do the screens show for `Cc1ccc2oc(-c3ccc(C)c(NC(=O)c4ccc(-c5ccccc5[N+](=O)[O-])o4)c3)nc2c1`?
TGFb inhibitor: inactive; HepG2 viability: inactive; ATXN viability: inactive; ATXN2 expr inh: inactive

What do the screens show for `COc1ccc(C(C)(O)c2nc(-c3ccccc3OC)cs2)cc1` (stereo unspecified)?
TGFb inhibitor: inactive; HepG2 viability: inactive; ATXN viability: inactive; HT1080 IDH1KD tx: 16µM; HT1080NT lethal: inconclusive; ATXN2 expr inh: inactive

Results for CCCCn1c(NCc2ccc(N(C)C)cc2)nc2ccccc21 ?
TGFb inhibitor: 15.8µM; HepG2 viability: inactive; ATXN viability: inconclusive; HT1080 IDH1KD tx: inactive; HT1080NT lethal: inactive; ATXN2 expr inh: inconclusive

Results for COc1ccc(C2NCCc3c2[nH]c2ccccc32)cc1CN1CCc2cc(OC)c(OC)cc2C1C (stereo unspecified) ?
TGFb inhibitor: inactive; HepG2 viability: inactive; ATXN viability: inactive; HT1080 IDH1KD tx: inconclusive; HT1080NT lethal: 18.4µM; ATXN2 expr inh: inconclusive

How did Oc1ccccc1CNc1ccc(OC(F)(F)F)cc1 do in these assays?
TGFb inhibitor: inconclusive; HepG2 viability: inactive; ATXN viability: inactive; HT1080 IDH1KD tx: inconclusive; HT1080NT lethal: 18µM; ATXN2 expr inh: inactive

Results for CCc1ccc(S(=O)(=O)c2nnn3c2nc(N2CCCC(C)C2)c2cc(Cl)ccc23)cc1 (stereo unspecified) ?
TGFb inhibitor: inactive; HepG2 viability: inactive; ATXN viability: inactive; ATXN2 expr inh: inactive

How did CC(CNC(=O)c1ccc2c(c1)nc1n2CCCCC1)c1ccccc1 (stereo unspecified) do in these assays?
TGFb inhibitor: inactive; HepG2 viability: inactive

What do the screens show for `Cn1nnnc1SCCNCc1ccccc1OCc1ccc(Cl)cc1Cl`?
TGFb inhibitor: inconclusive; HepG2 viability: inactive

Results for CCN(CC)C(=O)c1cccc(-c2csc(C(O)c3ccc(F)c(OC)c3)n2)c1 (stereo unspecified) ?
TGFb inhibitor: inconclusive; HepG2 viability: inactive; ATXN viability: inconclusive; HT1080 IDH1KD tx: inconclusive; HT1080NT lethal: 1µM; ATXN2 expr inh: inconclusive

What do the screens show for `Oc1c(C(c2cccc(Br)c2)N2CCCC2)sc2nc(-c3ccco3)nn12` (stereo unspecified)?
TGFb inhibitor: inactive; HepG2 viability: inactive; ATXN viability: inactive; ATXN2 expr inh: inactive

How did COc1ccc(CNC(=O)CN2N=C(c3ccc(Cl)cc3)CCC2=O)cc1 do in these assays?
TGFb inhibitor: inactive; HepG2 viability: inactive

How did CC(O)(COc1ccccc1)c1ccc2c(c1)CN(Cc1cccnc1)CCO2 (stereo unspecified) do in these assays?
ATXN viability: inactive

What do the screens show for `Cn1nnnc1Sc1c(Cl)cccc1[N+](=O)[O-]`?
TGFb inhibitor: inactive; HepG2 viability: inactive; ATXN viability: inactive; HT1080 IDH1KD tx: inactive; HT1080NT lethal: inactive; ATXN2 expr inh: inactive[11.3 µM]

How did Cc1cc(NCCCn2ccnc2)n2ncc(-c3ccc(Cl)cc3)c2n1 do in these assays?
TGFb inhibitor: inconclusive; HepG2 viability: inactive; ATXN viability: inconclusive; HT1080 IDH1KD tx: 11µM; HT1080NT lethal: 11µM; ATXN2 expr inh: inactive

Results for COc1ccc(Cn2c(SCc3ccc(C(=O)NCc4cccs4)cc3)nc3ccncc32)cc1 ?
TGFb inhibitor: inconclusive; HepG2 viability: inactive; ATXN viability: inconclusive; ATXN2 expr inh: inactive

What do the screens show for `Cc1cc(C(=O)N/N=C/c2ccncc2)c(C)o1`?
TGFb inhibitor: inactive; HepG2 viability: inactive; ATXN viability: inactive; HT1080 IDH1KD tx: inactive; HT1080NT lethal: inactive; ATXN2 expr inh: inactive

Results for Brc1csc(CN2CCc3nc(Nc4ccccc4)ncc3C2)c1 ?
TGFb inhibitor: 12.6µM; HepG2 viability: inactive; ATXN viability: inconclusive; ATXN2 expr inh: inactive

What do the screens show for `C/C(=C(/OCCOc1ccc(Cl)cc1)c1ccc(Cl)cc1Cl)n1ccnc1`?
ATXN viability: inactive; ATXN2 expr inh: inactive

What do the screens show for `Cc1cccc(NC(=O)CSCC(=O)Nc2cc(Cl)ccc2N2CCN(C)CC2)c1`?
TGFb inhibitor: inconclusive; HepG2 viability: inactive; ATXN viability: inactive; HT1080 IDH1KD tx: 15µM; HT1080NT lethal: 15µM; ATXN2 expr inh: inactive

How did Oc1ccc(Br)cc1C1C=C(c2ccc3c(c2)OCO3)NC(c2c(F)cccc2Cl)N1 (stereo unspecified) do in these assays?
TGFb inhibitor: inconclusive; HepG2 viability: inactive

What do the screens show for `Cc1ccc2c(c1)[C@H]1[C@H](CO2)[C@H](c2ccccc2)[C@]2(C)C(=O)Nc3ccccc3C(=O)N12`?
TGFb inhibitor: inactive; HepG2 viability: inactive; ATXN viability: inconclusive; HT1080 IDH1KD tx: 6.51µM; HT1080NT lethal: 5.8µM; ATXN2 expr inh: inconclusive

Results for CCCC(=O)N1CCC1(C)C(=O)Nc1ccc2c(c1)OCCO2 (stereo unspecified) ?
TGFb inhibitor: inactive; HepG2 viability: inactive; ATXN viability: inactive; HT1080 IDH1KD tx: inactive; HT1080NT lethal: inactive; ATXN2 expr inh: inactive

Results for COc1cc(-c2nc(CCNC(=O)c3ccco3)cs2)cc(OC)c1OC ?
TGFb inhibitor: inactive; HepG2 viability: inactive; ATXN viability: inactive; HT1080 IDH1KD tx: inactive; HT1080NT lethal: inactive; ATXN2 expr inh: inactive

How did CCN(CC)S(=O)(=O)c1ccc2[nH]cc(C(=O)NCCN3CCCCCC3)c(=O)c2c1 do in these assays?
TGFb inhibitor: inactive; HepG2 viability: inactive; ATXN viability: inactive; HT1080 IDH1KD tx: inactive; HT1080NT lethal: inactive; ATXN2 expr inh: inactive

What do the screens show for `Cc1ccc([N+](=O)[O-])cc1N=Nc1c(-c2ccc([N+](=O)[O-])cc2)[nH]n(C(N)=S)c1=O`?
TGFb inhibitor: 2.8µM; HepG2 viability: inactive; ATXN viability: inconclusive; HT1080 IDH1KD tx: inconclusive; HT1080NT lethal: inconclusive; ATXN2 expr inh: inconclusive

How did CCOc1ccccc1NC(=O)c1c(NCc2ccc(C)o2)sc2c1CCCCC2 do in these assays?
TGFb inhibitor: inconclusive; HepG2 viability: inactive; ATXN viability: inconclusive; ATXN2 expr inh: inactive

How did CCOc1ccc2ccccc2c1C(=O)N1CCN(c2ccccc2)CC1 do in these assays?
TGFb inhibitor: inactive; HepG2 viability: inactive; ATXN viability: inconclusive; HT1080 IDH1KD tx: 7.9µM; HT1080NT lethal: inconclusive; ATXN2 expr inh: inactive

What do the screens show for `Cc1cc2oc(=O)cc(Cn3ncc(Cl)c(Cl)c3=O)c2cc1Cl`?
TGFb inhibitor: inconclusive; HepG2 viability: inactive; HT1080 IDH1KD tx: 3.3µM; HT1080NT lethal: inconclusive; ATXN2 expr inh: 25µM

How did Cn1nnnc1Sc1ncnc2scc(-c3ccc([N+](=O)[O-])cc3)c12 do in these assays?
TGFb inhibitor: 13µM; HepG2 viability: inactive; ATXN viability: 16µM; ATXN2 expr inh: 7.1µM

What do the screens show for `COc1cccc(C(=O)Nc2ncc3c(n2)CC(c2ccc(OC)cc2OC)CC3=O)c1` (stereo unspecified)?
TGFb inhibitor: inconclusive; HepG2 viability: inactive; ATXN viability: inconclusive; HT1080 IDH1KD tx: 7.9µM; HT1080NT lethal: 7.9µM; ATXN2 expr inh: inactive

What do the screens show for `CN(c1ccccc1)S(=O)(=O)c1cccc(NC(=O)c2cc(=O)c3ccccc3o2)c1`?
TGFb inhibitor: inactive; HepG2 viability: inactive; ATXN viability: inconclusive; HT1080 IDH1KD tx: inactive; HT1080NT lethal: inactive; ATXN2 expr inh: 13µM

From PubChem
